# Legend:
# Assay in all cases: DAPPL (digital affinity profiling via proximity ligation, sequencing); 10 mM Tris-HCl pH 7.5, 50 mM NaCl, 1 mM DTT, 4% glycerol, room temperature, 30 min; GST-TFs on glutathione beads, 16-mer random dsDNA library, 0.1% formaldehyde crosslink after washing; high values mean tight binding
# [1] = target: T1, FLI1 (Homo sapiens, UniProt Q01543 1-452); conditions: protein: recombinant; tags: N-terminal GST; dsDNA, one strand shown
# T1 sequence: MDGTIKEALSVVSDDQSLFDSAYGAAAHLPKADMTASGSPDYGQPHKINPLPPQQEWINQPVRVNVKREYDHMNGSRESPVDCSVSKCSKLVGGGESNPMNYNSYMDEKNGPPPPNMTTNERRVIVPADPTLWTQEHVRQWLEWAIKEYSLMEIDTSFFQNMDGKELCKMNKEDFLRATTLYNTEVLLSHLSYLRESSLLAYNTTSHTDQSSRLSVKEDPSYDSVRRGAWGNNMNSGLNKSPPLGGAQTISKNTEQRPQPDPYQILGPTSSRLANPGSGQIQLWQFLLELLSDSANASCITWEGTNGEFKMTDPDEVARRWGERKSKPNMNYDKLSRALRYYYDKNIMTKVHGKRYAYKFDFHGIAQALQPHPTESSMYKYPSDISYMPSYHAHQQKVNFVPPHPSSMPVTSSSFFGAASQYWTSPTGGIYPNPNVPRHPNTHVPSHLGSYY
# Summary of the method: (§1)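 GST fusions of human transcription factors were expressed in yeast and captured with glutathione beads. Once given DNA barcodes and pooled alongside a tag-only sample, they were incubated for 30 min at room temperature with 200 nmole of a random double-stranded 16-mer DNA library in Tris/NaCl/DTT/glycerol buffer, then washed, crosslinked (0.1% formaldehyde), proximity-ligated, PCR-amplified and sequenced on an Illumina NextSeq500. The binding signal of each hexamer is its read frequency for a factor divided by its frequency for the tag-only sample.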
# [2] = target: T2, ELK1 (Homo sapiens, UniProt P19419 1-428); conditions: protein: recombinant; tags: N-terminal GST; dsDNA, one strand shown
# T2 sequence: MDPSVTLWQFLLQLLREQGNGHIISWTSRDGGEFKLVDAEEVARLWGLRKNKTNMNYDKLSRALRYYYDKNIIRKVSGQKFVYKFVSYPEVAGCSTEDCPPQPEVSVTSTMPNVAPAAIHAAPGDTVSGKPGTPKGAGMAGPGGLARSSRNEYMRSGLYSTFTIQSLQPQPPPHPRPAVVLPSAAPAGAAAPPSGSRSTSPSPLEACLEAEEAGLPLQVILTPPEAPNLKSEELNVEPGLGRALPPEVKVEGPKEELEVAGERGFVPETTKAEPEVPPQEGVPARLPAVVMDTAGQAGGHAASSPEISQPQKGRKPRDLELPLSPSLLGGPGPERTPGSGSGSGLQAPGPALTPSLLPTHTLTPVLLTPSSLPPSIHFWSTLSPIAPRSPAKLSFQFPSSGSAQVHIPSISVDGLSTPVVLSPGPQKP
# Summary of the method: as §1
# [3] = target: T3, GABPA (Homo sapiens, UniProt Q06546 1-454); conditions: protein: recombinant; tags: N-terminal GST; dsDNA, one strand shown
# T3 sequence: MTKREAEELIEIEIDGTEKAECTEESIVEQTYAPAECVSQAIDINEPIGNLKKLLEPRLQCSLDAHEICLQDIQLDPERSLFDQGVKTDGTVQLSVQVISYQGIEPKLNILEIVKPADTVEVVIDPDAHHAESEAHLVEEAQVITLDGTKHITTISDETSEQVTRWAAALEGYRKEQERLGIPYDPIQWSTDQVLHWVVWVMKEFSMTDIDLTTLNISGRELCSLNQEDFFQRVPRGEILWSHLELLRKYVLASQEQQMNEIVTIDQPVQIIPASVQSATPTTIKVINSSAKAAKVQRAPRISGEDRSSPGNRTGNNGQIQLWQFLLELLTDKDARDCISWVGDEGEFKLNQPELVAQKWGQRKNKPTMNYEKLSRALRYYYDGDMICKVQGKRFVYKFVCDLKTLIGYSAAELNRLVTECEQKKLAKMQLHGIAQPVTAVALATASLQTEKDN
# Summary of the method: as §1
# [4] = target: T4, ERG (Homo sapiens, UniProt P11308 1-479); conditions: protein: recombinant; tags: N-terminal GST; dsDNA, one strand shown
# T4 sequence: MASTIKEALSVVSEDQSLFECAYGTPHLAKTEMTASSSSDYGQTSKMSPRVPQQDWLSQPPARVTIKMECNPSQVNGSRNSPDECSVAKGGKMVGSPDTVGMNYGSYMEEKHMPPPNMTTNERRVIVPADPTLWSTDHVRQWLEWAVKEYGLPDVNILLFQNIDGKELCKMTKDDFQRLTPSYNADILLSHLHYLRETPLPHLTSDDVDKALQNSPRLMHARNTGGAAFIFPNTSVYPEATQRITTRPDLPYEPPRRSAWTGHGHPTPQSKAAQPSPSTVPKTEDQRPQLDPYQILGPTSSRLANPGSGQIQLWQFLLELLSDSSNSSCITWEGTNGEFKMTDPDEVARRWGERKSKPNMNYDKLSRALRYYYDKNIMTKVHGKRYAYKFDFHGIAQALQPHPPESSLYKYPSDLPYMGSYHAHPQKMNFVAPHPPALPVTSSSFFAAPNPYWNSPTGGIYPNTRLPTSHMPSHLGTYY
# Summary of the method: as §1
# [5] = target: ELF1 (Homo sapiens, UniProt P32519 1-619); conditions: protein: recombinant; tags: N-terminal GST; dsDNA, one strand shown
# Summary of the method: as §1
# [6] = target: T5, EHF (Homo sapiens, UniProt Q9NZC4 1-300); conditions: protein: recombinant; tags: N-terminal GST; dsDNA, one strand shown
# T5 sequence: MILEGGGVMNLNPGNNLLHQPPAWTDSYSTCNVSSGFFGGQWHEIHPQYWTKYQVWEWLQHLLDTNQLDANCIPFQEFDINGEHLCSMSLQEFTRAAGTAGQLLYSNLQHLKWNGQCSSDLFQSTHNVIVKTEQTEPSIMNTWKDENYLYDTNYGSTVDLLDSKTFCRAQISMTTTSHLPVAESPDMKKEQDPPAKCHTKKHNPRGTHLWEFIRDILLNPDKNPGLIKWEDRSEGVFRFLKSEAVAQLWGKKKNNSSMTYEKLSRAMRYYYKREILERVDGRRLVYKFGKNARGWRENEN
# Summary of the method: as §1
# [7] = target: SPI1 (Homo sapiens, UniProt P17947 1-270); conditions: protein: recombinant; tags: N-terminal GST; dsDNA, one strand shown
# Summary of the method: as §1
# [8] = target: SPIB (Homo sapiens, UniProt Q01892 1-262); conditions: protein: recombinant; tags: N-terminal GST; dsDNA, one strand shown
# Summary of the method: as §1
# [9] = target: T6, ELK3 (Homo sapiens, UniProt P41970 1-407); conditions: protein: recombinant; tags: N-terminal GST; dsDNA, one strand shown
# T6 sequence: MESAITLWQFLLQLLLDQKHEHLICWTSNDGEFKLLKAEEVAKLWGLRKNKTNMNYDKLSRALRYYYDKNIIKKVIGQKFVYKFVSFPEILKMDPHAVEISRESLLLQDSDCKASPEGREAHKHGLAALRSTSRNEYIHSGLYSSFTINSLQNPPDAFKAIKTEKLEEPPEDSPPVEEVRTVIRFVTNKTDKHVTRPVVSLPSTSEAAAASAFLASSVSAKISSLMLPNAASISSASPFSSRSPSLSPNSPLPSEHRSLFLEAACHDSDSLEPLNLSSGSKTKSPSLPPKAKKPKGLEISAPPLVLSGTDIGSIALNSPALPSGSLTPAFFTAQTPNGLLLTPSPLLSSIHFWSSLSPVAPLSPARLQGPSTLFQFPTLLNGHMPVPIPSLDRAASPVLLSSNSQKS
# Summary of the method: as §1
# [10] = target: T7, FEV (Homo sapiens, UniProt Q99581 1-238); conditions: protein: recombinant; tags: N-terminal GST; dsDNA, one strand shown
# T7 sequence: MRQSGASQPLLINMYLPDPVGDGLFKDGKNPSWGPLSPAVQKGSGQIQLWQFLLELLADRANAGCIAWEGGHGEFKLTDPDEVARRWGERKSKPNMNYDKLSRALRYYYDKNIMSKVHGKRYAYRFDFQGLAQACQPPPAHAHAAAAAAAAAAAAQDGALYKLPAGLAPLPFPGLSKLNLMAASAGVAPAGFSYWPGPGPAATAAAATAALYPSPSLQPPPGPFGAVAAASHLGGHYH
# Summary of the method: as §1
# [11] = target: ETV5 (Homo sapiens, UniProt P41161 1-510); conditions: protein: recombinant; tags: N-terminal GST; dsDNA, one strand shown
# Summary of the method: as §1
# [12] = target: HSF1 (Homo sapiens, UniProt Q00613 1-529); conditions: protein: recombinant; tags: N-terminal GST; chain copies: 3; dsDNA, one strand shown
# Summary of the method: as §1
# [13] = target: T8, SPIC (Homo sapiens, UniProt Q8N5J4 1-248); conditions: protein: recombinant; tags: N-terminal GST; dsDNA, one strand shown
# T8 sequence: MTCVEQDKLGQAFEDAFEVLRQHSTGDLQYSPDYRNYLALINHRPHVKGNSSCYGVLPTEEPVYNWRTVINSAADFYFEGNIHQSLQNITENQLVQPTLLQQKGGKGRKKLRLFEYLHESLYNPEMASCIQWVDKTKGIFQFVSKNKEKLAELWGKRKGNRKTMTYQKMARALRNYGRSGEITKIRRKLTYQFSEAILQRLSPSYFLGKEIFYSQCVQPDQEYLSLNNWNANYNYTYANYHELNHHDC
# Summary of the method: as §1
# [14] = target: ELF4 (Homo sapiens, UniProt Q99607 1-663); conditions: protein: recombinant; tags: N-terminal GST; dsDNA, one strand shown
# Summary of the method: as §1
# [15] = target: T9, ELK4 (Homo sapiens, UniProt P28324-2 1-405); conditions: protein: recombinant; tags: N-terminal GST; dsDNA, one strand shown
# T9 sequence: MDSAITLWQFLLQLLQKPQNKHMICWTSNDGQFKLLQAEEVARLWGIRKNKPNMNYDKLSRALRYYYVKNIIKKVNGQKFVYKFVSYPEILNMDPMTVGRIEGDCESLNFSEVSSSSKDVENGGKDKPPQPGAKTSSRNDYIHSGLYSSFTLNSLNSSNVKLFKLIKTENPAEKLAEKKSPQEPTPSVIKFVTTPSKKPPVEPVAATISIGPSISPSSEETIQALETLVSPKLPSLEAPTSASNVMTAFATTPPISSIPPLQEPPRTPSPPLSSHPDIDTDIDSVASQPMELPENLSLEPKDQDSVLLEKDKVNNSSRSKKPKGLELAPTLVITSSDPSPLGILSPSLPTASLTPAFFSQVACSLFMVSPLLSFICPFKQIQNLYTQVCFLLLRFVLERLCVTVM
# Summary of the method: as §1
# [16] = target: T10, ETV2 (Homo sapiens, UniProt O00321 1-342); conditions: protein: recombinant; tags: N-terminal GST; dsDNA, one strand shown
# T10 sequence: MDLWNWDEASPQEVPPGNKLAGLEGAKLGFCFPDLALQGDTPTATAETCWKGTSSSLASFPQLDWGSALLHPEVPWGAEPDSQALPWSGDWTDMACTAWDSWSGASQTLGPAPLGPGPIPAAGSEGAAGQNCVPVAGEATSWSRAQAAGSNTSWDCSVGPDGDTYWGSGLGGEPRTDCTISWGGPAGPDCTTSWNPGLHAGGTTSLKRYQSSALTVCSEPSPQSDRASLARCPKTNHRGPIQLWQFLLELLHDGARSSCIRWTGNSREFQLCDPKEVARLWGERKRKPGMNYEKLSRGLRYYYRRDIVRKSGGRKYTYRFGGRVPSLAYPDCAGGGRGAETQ
# Summary of the method: as §1
# [17] = target: T11, ELF3 (Homo sapiens, UniProt P78545 1-371); conditions: protein: recombinant; tags: N-terminal GST; dsDNA, one strand shown
# T11 sequence: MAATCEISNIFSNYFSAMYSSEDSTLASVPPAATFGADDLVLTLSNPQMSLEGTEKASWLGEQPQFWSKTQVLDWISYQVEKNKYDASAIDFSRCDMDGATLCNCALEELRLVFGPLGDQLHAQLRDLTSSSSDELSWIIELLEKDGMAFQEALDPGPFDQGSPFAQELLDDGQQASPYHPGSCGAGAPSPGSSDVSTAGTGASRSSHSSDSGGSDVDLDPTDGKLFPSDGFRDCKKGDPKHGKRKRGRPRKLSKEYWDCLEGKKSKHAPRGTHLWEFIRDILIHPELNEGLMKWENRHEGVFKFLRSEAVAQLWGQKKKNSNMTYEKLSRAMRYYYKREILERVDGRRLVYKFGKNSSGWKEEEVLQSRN
# Summary of the method: as §1
# [18] = target: CRX (Homo sapiens, UniProt O43186 1-299); conditions: protein: recombinant; tags: N-terminal GST; dsDNA, one strand shown
# Summary of the method: as §1
# [19] = target: ETV1 (Homo sapiens, UniProt P50549 1-477); conditions: protein: recombinant; tags: N-terminal GST; dsDNA, one strand shown
# Summary of the method: as §1
# ELF1, sequence (P32519 whole entry): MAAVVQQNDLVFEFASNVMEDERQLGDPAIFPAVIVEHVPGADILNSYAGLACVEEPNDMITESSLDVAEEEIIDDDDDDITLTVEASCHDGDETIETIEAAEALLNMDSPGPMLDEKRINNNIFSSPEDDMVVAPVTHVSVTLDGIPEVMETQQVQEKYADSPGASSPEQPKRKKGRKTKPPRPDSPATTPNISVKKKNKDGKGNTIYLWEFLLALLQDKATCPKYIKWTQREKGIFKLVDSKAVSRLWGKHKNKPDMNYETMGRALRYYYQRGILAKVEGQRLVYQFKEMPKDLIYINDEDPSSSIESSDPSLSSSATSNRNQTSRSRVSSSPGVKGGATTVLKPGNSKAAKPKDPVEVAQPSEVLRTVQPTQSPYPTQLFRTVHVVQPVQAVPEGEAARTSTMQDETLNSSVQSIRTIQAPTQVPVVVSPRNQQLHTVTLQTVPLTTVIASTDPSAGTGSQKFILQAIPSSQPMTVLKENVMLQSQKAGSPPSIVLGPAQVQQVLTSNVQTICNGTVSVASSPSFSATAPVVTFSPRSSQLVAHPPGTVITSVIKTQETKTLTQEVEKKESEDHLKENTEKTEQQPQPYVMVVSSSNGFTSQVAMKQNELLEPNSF
# ETV5, sequence (P41161 whole entry): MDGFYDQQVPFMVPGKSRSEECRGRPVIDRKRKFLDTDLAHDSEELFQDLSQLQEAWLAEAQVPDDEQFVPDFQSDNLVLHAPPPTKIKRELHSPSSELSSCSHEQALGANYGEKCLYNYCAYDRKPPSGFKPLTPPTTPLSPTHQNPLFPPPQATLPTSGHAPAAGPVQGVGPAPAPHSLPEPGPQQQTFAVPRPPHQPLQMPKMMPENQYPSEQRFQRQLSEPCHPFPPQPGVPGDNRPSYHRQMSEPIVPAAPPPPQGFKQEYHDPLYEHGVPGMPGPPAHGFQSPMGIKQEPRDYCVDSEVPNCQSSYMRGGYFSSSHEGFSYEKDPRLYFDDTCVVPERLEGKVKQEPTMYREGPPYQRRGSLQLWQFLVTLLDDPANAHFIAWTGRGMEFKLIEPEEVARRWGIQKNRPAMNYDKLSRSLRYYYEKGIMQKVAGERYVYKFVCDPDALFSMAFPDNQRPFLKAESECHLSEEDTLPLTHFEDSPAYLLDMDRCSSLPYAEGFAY
# SPIB, sequence (Q01892 whole entry): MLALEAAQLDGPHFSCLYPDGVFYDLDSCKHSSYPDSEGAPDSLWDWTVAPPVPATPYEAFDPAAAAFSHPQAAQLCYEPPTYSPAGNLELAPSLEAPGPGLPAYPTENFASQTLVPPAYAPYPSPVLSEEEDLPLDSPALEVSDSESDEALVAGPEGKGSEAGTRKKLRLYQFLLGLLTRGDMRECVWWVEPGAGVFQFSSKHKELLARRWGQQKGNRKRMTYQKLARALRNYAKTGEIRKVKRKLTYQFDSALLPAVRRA
# ETV1, sequence (P50549 whole entry): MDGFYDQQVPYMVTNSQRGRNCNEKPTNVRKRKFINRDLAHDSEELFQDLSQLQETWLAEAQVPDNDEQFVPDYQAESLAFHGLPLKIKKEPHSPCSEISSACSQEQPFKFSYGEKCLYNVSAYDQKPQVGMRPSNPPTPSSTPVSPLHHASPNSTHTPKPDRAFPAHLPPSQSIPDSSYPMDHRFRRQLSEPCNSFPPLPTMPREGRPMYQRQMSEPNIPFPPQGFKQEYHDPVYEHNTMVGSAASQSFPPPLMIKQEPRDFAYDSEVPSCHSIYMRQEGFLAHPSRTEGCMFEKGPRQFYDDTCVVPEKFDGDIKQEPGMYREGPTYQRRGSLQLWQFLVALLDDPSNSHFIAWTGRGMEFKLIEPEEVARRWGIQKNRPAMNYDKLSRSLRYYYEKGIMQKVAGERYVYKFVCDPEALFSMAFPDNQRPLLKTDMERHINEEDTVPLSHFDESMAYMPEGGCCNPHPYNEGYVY
# CRX, sequence (O43186 whole entry): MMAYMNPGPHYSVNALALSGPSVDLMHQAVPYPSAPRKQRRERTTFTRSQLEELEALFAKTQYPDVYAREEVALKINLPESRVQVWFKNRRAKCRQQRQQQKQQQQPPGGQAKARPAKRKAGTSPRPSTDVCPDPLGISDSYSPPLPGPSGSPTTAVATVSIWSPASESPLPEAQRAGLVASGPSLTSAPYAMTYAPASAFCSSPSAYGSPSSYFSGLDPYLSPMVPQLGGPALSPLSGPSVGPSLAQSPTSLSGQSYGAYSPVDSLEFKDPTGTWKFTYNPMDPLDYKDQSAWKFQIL
# ELF4, sequence (Q99607 whole entry): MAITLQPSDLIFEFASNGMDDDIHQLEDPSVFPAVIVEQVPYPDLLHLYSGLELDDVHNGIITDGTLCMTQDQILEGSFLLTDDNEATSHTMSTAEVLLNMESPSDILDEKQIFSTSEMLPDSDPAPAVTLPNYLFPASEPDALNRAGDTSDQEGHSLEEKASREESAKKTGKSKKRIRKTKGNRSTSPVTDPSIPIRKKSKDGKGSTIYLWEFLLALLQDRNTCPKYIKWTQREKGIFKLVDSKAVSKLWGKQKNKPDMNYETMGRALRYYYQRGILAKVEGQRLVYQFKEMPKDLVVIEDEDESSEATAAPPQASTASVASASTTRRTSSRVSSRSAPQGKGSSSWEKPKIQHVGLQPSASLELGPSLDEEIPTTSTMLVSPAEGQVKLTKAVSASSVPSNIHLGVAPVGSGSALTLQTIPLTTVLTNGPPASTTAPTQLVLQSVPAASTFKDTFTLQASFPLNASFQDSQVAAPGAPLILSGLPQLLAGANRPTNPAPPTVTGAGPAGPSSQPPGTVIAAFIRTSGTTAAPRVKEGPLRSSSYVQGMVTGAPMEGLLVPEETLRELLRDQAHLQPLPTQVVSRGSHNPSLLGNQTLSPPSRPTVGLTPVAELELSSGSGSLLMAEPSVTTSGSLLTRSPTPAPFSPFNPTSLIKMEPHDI
# HSF1, sequence (Q00613 whole entry): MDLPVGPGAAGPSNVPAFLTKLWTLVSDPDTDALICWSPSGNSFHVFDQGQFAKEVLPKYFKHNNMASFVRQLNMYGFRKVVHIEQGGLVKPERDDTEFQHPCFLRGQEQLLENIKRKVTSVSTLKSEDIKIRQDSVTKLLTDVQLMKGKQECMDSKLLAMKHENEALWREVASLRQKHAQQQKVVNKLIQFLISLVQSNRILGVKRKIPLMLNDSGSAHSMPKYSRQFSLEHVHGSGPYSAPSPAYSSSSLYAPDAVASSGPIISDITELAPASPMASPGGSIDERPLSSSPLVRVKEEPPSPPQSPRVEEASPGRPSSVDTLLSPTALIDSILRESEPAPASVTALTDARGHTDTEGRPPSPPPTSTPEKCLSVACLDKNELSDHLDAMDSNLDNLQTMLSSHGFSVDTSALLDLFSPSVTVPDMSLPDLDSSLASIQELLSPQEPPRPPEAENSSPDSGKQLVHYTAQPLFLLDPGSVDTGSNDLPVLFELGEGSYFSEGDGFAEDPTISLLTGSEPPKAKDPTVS
sequence,measurement,setting,value
TATCTC,binding signal,[1],"1.19 fold enrichment (6-mer frequency, TF over GST control)"
same,binding signal,[2],"1.32 fold enrichment (6-mer frequency, TF over GST control)"
same,binding signal,[3],"1.39 fold enrichment (6-mer frequency, TF over GST control)"
same,binding signal,[4],"1.18 fold enrichment (6-mer frequency, TF over GST control)"
same,binding signal,[5],"1.29 fold enrichment (6-mer frequency, TF over GST control)"
same,binding signal,[6],"1.35 fold enrichment (6-mer frequency, TF over GST control)"
same,binding signal,[7],"1.15 fold enrichment (6-mer frequency, TF over GST control)"
same,binding signal,[8],"1.38 fold enrichment (6-mer frequency, TF over GST control)"
same,binding signal,[9],"1.25 fold enrichment (6-mer frequency, TF over GST control)"
same,binding signal,[10],"1.27 fold enrichment (6-mer frequency, TF over GST control)"
same,binding signal,[11],"1.2 fold enrichment (6-mer frequency, TF over GST control)"
same,binding signal,[12],"1.45 fold enrichment (6-mer frequency, TF over GST control)"
same,binding signal,[13],"1.21 fold enrichment (6-mer frequency, TF over GST control)"
same,binding signal,[14],"1.21 fold enrichment (6-mer frequency, TF over GST control)"
same,binding signal,[15],"1.27 fold enrichment (6-mer frequency, TF over GST control)"
same,binding signal,[16],"1.18 fold enrichment (6-mer frequency, TF over GST control)"
same,binding signal,[17],"1.16 fold enrichment (6-mer frequency, TF over GST control)"
same,binding signal,[18],"1.76 fold enrichment (6-mer frequency, TF over GST control)"
same,binding signal,[19],"1.3 fold enrichment (6-mer frequency, TF over GST control)"
